# Experimental data reported in PubChem BioAssay.
# Active and inactive are the calls of the source. Unless noted, the rule behind the calls is not given here.
# What was measured:
# [1] = anti-His antibody binders, primary screen, artefact control for SMM control protein annotation, biochemical, small-molecule microarray, 635 nm fluorescence (AID 1128); conditions: anti-His Alexa647 antibody binding, higher = more signal;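 note: score merges feature fluorescence with signal-to-noise for each printed compound spot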
# [2] = system: Human papillomavirus type 1a E7 protein (residues 1-88); assay: HPV1a E7 small-molecule binders, primary screen, biochemical, small-molecule microarray, residues 1-88, 635 nm (AID 1129); conditions: small-molecule microarray binding, fluorescence 635 nm; higher = more signal
# [3] = biological target: Focal adhesion kinase 1 (Homo sapiens) (UniProt Q05397); assay: small-molecule microarray binders of FAK, primary screen, biochemical, 635/667 nm fluorescence, BSA, DTT (AID 1130); conditions: PTK2 binding, 635 nm fluorescence, higher = more signal;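 note: composite of spot emission at 667 nm and signal to noise over triplicate slides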
# [4] = system: Fibrinogen (Alexa647-labelled); assay: fibrinogen binders on compound microarrays, profiling panel, artefact control for SMM control-protein annotation, biochemical, small-molecule microarray, 635/667 nm fluorescence (AID 1131); conditions: fibrinogen-A647 binding fluorescence, higher = more signal;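 note: z-score merges 667 nm fluorescence with per-spot signal-to-noise over triplicate slides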
# [5] = biological target: Follistatin (Homo sapiens) (UniProt P19883); assay: follistatin binders on small-molecule microarrays, primary screen, biochemical, small-molecule microarray, 635/667 nm fluorescence (AID 1132); conditions: FST binding, 635 nm fluorescence, higher = more signal
# [6] = biological target: Fibroblast growth factor 2 (Homo sapiens) (UniProt P09038); assay: FGF2 binders on small-molecule microarrays, primary screen, biochemical, small-molecule microarray, 635/667 nm fluorescence (AID 1133); conditions: small-molecule microarray binding, FGF2, fluorescence 635/667; higher = more signal
# [7] = mitochondrial membrane potential change in A549 cells, profiling panel, cell-based, JC-1 fluorescence, basal, 24 h, 100 nL (AID 1138); conditions: higher = more signal;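 note: A549 lung adenocarcinoma cells under basal conditions with no added stimulus; test concentration not given here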
# [8] = system: Lefty1; assay: Lefty1 binders on small-molecule microarrays, primary screen, biochemical, small-molecule microarray, 635/667 nm fluorescence (AID 1139); conditions: small-molecule microarray binding, fluorescence 635/667; higher = more signal
# [9] = system: wheat germ agglutinin (Triticum aestivum), Alexa647-labelled; assay: wheat germ agglutinin binders on compound microarrays, profiling panel, artefact control for SMM control-protein annotation, biochemical, small-molecule microarray, 635/667 nm fluorescence (AID 1140); conditions: WGA-A647 binding, 635 nm fluorescence, higher = more signal;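 note: score merges 667 nm feature emission with signal to noise over triplicate slides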
# [10] = biological target: Luciferin 4-monooxygenase (Photinus pyralis) (UniProt P08659); assay: firefly luciferase enzyme inhibitors, primary screen, biochemical, luminescence, purified enzyme, 2006 set (AID 1141); conditions: SteadyGlo luminescence, 30 min, higher = more signal, called active from +8 up or from −8 down;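 note: cell-free assay with purified firefly luciferase at 100 ng per well in PBS; test concentration not given here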
# [11] = system: Wnt5a (protein binding on small-molecule microarray); assay: Wnt5a binders on small-molecule microarray, primary screen, biophysical, 635/667 nm fluorescence (AID 1142); conditions: 635 nm fluorescence, higher = more signal;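 note: fluorescence read at 667 nm with signal to noise per printed feature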
# [12] = cell viability in Huh7 cells, primary screen, cytotoxicity control for HCV replication inhibitor project, CellTiter-Glo luminescence, basal, 48 h (AID 1143); conditions: Huh7 HCV replicon, higher = more signal, called active from +8 up or from −8 down;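 note: Huh7 hepatoma cells carrying a hepatitis C replication reporter with no stimulus; test concentration not given here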
# [13] = P. aeruginosa biofilm formation inhibitors, primary screen, PAO1 strain, BacTiter-Glo luminescence, LB-PBS (AID 1144); conditions: 12 h, higher = more signal
# [14] = CREB reporter modulators without forskolin, primary screen, cell-based, PC12, CRE-LacZ reporter, unstimulated (AID 1145); conditions: no forskolin, luminescence, 4.5 h, higher = more signal, called active from +8 up or from −8 down
# [15] = CREB reporter modulators under forskolin, primary screen, cell-based, PC12, CRE-LacZ reporter, forskolin-stimulated (AID 1146); conditions: luminescence, 4.5 h, higher = more signal, called active from +8 up or from −8 down;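 note: PC12 cells with 6xCRE LacZ reporter stimulated by forskolin 10 µM; beta-galactosidase reporter signal reflecting CREB driven transcription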
# [16] = biological target: Streptavidin (Streptomyces avidinii) (UniProt P22629); assay: streptavidin binders on small-molecule microarray, primary screen, artefact control for SMM compound annotation, biophysical, 635/667 nm fluorescence (AID 1147); conditions: streptavidin binding, higher = more signal;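 note: signal reflects streptavidin binding to arrayed compounds as a control protein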
# [17] = small-molecule binders of probe aInhba, primary screen, biochemical, small-molecule microarray, 635/667 nm fluorescence (AID 1148); conditions: higher = more signal;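 note: score merges 667nm spot fluorescence with signal-to-noise for antibody binding to printed compounds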
# [18] = biological target: Torsin-1A (Homo sapiens) (UniProt O14656); assay: torsin A binders from cell lysate, primary screen, small-molecule microarray, wild-type, 635/667 nm (AID 1149); conditions: COS7 hTOR1A-WT lysate, 635 nm fluorescence, higher = more signal
# [19] = biological target: Torsin-1A (Homo sapiens) (UniProt O14656); assay: small-molecule binders of mutant TOR1A in lysate, primary screen, cell lysate, small-molecule microarray, COS7 lysate, 635/667 nm fluorescence (AID 1150); conditions: COS7 hTOR1A mutant lysate, 635 nm fluorescence, higher = more signal;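 note: score pools 667 nm emission and signal to noise measuring lysate protein binding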
# [20] = system: Sonic hedgehog protein (Shh); assay: small-molecule binders of Shh protein, primary screen, biochemical, small-molecule microarray, 635/667 nm fluorescence (AID 1151); conditions: small-molecule microarray binding, 635 nm fluorescence; higher = more signal;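 note: Shh protein binding to compounds spotted on small-molecule microarray slides; score combines spot fluorescence intensity with signal-to-noise across triplicate slides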
# Sequence of Focal adhesion kinase 1 (Homo sapiens) (Q05397 whole entry, looked up): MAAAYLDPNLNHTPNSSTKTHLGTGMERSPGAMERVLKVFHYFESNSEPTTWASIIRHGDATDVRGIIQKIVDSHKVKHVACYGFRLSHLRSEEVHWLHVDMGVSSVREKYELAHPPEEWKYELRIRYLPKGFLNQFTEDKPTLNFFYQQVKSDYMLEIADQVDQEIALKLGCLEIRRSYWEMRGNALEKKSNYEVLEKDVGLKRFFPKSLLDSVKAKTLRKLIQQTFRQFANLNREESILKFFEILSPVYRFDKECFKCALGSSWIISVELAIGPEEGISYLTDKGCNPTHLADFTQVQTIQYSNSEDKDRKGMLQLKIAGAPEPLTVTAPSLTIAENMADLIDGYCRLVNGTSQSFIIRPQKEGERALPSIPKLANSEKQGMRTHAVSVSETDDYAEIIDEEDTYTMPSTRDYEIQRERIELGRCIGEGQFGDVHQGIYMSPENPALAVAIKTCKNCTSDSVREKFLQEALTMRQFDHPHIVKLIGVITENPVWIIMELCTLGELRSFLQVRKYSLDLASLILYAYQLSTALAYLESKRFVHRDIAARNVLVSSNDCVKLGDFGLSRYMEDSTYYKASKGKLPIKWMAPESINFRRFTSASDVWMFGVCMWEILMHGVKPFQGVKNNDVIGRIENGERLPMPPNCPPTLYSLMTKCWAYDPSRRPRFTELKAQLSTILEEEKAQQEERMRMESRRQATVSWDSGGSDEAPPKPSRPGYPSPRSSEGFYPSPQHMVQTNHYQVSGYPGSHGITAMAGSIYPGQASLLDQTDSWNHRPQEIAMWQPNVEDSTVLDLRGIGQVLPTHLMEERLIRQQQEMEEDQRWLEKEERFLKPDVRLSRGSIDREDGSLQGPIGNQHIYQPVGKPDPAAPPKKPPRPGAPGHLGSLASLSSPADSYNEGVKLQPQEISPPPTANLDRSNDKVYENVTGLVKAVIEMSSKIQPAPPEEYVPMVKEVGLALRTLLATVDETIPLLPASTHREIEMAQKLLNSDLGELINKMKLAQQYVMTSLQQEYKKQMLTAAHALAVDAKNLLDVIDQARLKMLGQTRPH
# Sequence of Luciferin 4-monooxygenase (Photinus pyralis) (P08659 whole entry, looked up): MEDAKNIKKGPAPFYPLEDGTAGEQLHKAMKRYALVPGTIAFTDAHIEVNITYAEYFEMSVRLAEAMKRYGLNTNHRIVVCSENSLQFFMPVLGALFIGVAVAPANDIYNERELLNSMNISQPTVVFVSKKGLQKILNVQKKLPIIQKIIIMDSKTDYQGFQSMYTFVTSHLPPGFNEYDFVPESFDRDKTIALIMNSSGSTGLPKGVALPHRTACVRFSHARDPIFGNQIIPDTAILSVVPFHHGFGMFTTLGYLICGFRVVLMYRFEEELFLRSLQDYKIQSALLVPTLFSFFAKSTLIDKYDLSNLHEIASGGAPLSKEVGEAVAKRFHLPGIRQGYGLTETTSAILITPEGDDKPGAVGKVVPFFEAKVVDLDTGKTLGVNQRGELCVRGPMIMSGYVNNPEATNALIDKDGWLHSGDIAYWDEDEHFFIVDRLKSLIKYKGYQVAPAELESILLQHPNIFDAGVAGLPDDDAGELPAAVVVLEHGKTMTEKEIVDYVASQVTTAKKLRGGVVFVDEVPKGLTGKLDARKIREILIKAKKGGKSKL
# Sequence of Fibroblast growth factor 2 (Homo sapiens) (P09038 whole entry, looked up): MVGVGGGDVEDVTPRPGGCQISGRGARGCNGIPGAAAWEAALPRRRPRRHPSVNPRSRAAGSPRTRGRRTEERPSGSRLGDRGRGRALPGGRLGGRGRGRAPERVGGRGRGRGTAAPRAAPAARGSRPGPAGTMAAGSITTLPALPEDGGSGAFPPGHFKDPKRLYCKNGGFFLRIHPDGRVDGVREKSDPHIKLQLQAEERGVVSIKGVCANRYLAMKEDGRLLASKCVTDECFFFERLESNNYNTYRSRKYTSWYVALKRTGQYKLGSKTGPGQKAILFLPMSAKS
# Sequence of Torsin-1A (Homo sapiens) (O14656 whole entry, looked up): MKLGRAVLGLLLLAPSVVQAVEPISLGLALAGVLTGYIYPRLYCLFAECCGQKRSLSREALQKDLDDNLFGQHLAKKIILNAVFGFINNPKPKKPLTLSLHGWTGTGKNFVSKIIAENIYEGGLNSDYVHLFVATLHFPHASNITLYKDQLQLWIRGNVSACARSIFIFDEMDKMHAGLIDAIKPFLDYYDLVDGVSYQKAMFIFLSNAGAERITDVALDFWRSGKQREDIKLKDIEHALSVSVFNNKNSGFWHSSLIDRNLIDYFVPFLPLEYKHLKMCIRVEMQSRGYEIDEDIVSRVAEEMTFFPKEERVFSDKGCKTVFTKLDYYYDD
# Sequence of Streptavidin (Streptomyces avidinii) (P22629 whole entry, looked up): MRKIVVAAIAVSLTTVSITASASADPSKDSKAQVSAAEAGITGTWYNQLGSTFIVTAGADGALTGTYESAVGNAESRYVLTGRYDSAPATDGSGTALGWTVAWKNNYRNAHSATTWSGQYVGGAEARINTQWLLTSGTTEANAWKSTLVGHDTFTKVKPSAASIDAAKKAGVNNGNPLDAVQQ
# Sequence of Follistatin (Homo sapiens) (P19883 whole entry, looked up): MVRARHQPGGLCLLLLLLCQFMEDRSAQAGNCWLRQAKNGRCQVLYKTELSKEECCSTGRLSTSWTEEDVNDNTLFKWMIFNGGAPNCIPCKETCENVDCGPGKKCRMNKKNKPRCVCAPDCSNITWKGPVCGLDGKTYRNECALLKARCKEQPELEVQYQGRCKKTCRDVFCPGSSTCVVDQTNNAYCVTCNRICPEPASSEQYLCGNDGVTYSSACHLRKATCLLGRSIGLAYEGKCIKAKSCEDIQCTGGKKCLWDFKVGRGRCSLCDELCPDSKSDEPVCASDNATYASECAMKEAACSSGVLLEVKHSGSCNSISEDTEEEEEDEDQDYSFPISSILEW
SMILES,composite z-score [1],composite z-score [2],composite z-score [3],composite z-score [4],composite z-score [5],composite z-score [6],z-score [7],composite z-score [8],composite z-score [9],z-score [10],composite z-score [11],z-score [12],z-score [13],z-score [14],z-score [15],composite z-score [16],composite z-score [17],composite z-score [18],composite z-score [19],composite z-score [20]
COc1cc2c(cc1OC)CN(C(=O)[C@@H]1[C@H]3C(=O)O[C@H](c4ccccc4)[C@H](c4ccccc4)N3[C@H](c3ccc(OCCO)cc3)[C@@]13C(=O)Nc1ccccc13)CC2,1.04,1.25,0.164,0.971,1.31,1.26,-0.957,1.19,1.3,-1.65 (inactive),0.758,-1.06 (inactive),-1.46 (inactive),0.829 (inactive),-0.437 (inactive),0.607,0.188,1.06,0.858,1.93
O=C1NC(=O)C2C1C=CC(C(O)c1cccc3ccccc13)N2Nc1ccc(Cl)cc1Cl (stereo not given),1.92,1.16,0.442,0.838,0.425,-0.517,-1.28,-0.734,0.758,0.0698 (inactive),0.288,-1.96 (inactive),-0.329 (inactive),-0.14 (inactive),-0.572 (inactive),0.984,0.153,-0.616,1.01,-0.325
COC(=O)[C@@]1(Cc2ccc(OC)cc2)[C@H]2c3cc(C(=O)N(C)C)n(CCO)c3C[C@H]2CN1C(=O)c1ccccc1,0.214,0.498,1.45,0.662,-0.603,-0.545,0.782,-1.19,0.946,2.04 (inactive),0.29,-0.0015 (inactive),0.371 (inactive),-0.182 (inactive),1.23 (inactive),1.61,0.488,0.145,1.16,-0.544
COCCCNC(=O)[C@]1(CCS(=O)(=O)c2ccccc2)N=C(c2ccc(OCCCO)cc2)O[C@@H]1c1ccccc1CN=[N+]=[N-],3.31,1.25,1.44,0.986,1.32,0.803,0.705,0.144,1.45,-0.842 (inactive),1.31,-0.635 (inactive),0.267 (inactive),-0.781 (inactive),-0.969 (inactive),2.07,0.424,1.35,0.738,0.36
COCCOC(=O)N1C(=O)[C@@]2(c3cc(C#CC4=CCCCC4)ccc31)[C@H](c1ccccc1OCCO)N1[C@H](c3ccccc3)[C@H](c3ccccc3)OC(=O)[C@H]1[C@@H]2C(=O)N1CCCCCCC1,0.778,1.22,0.724,0.767,1.24,1.14,-0.433,0.277,0.405,-0.22 (inactive),0.582,-4.01 (inactive),0.727 (inactive),-0.402 (inactive),0.207 (inactive),0.342,-0.584,0.931,0.156,0.755
CN(C)CCCNC(=O)[C@@]1(C)c2ccccc2C(=O)N(Cc2ccccc2)[C@H]1c1ccc(CO)cc1,0.761,-1.49,-0.3,-0.995,0.392,-0.0132,-0.322,-0.067,-0.749,-0.0692 (inactive),0.0404,-1.97 (inactive),0.329 (inactive),0.389 (inactive),0.261 (inactive),-0.324,-0.176,-0.334,-0.365,0.498
C=C(/C(=C/C[C@H](OC(C)=O)c1ccccc1OCCO)c1cc(C(=O)OC)ccc1OC)C(C)C,2.68,0.278,-0.164,0.0823,0.494,0.428,-0.139,0.501,0.151,-0.475 (inactive),0.608,-3.44 (inactive),0.48 (inactive),13.6 (active),-0.556 (inactive),-1.06,0.0906,0.356,1.53,1.4
C[N+](C)(C)CCCCCCNC(=O)[C@H]1C[C@H]2C(=O)N[C@@H](Cc3ccccc3)C(=O)N2[C@H]1c1ccc(O)cc1,1.32,0.0251,-0.208,-0.222,1.34,0.916,0.0402,1.34,0.112,-0.555 (inactive),0.121,-0.56 (inactive),0.271 (inactive),-1.08 (inactive),-0.227 (inactive),-0.215,-0.0695,0.561,0.313,1.94
COCCOC(=O)N1C(=O)[C@@]2(c3cc(C#CCCO)ccc31)[C@H](C(=O)Nc1nc3ccccc3s1)[C@H]1C(=O)O[C@H](c3ccccc3)[C@H](c3ccccc3)N1[C@@H]2c1ccccc1OCCO,1.87,1.2,0.764,0.866,1.12,0.69,-2.25,0.573,0.902,-0.551 (inactive),0.585,-1.41 (inactive),0.235 (inactive),-0.0526 (inactive),0.595 (inactive),0.968,0.949,0.759,1.12,0.881
CC1=C[C@@]2(CO)C(=O)[C@]3(CO3)[C@@H]1[C@H]1[C@]2(C)C=C(CO)C(=O)[C@]12CO2,0.0455,-0.0634,0.206,-0.403,0.443,0.165,0.173,0.381,0.207,0.538 (inactive),0.129,-0.0354 (inactive),-0.108 (inactive),0.314 (inactive),1.51 (inactive),0.006,-0.103,0.145,0.171,0.265
